Our source for the inhibition values is PubChem BioAssay AID2717 (Broad Institute, 2010).

Several values for one entry are separate records, joined by “and”; a condition that tells them apart may be missing. Equal values may be shown once. The campaign covered roughly 300,000 compounds. About 3,200 (1.1%) were called active. The sample holds actives, similar compounds and a random draw of the others, so the mix is not that of the screen. Unmarked numbers belong to inactive results. No stated cut-off is given here; in the data, active means inhibition above about 75%; inconclusive means no clear call, values can overlap the other calls; inactive means below that; tested in HMLE shEcad cells.

A short description of the test: growth suppression of cancer stem-like cells – cell-based, luminescence, primary screen (AID 2717). The conditions noted are these: cancer stem cell-like cells viability, at 7.5 µM, hits give high values.
In the case of `C/C(N)=C(/C#N)C(=O)COC(=O)c1cc(-c2cccc(Br)c2)nc2ccccc12`, the inhibition was 21.7%.

On to `CC(=O)Nc1ccc(SC[C@H](Cc2ccccc2)N2CC[C@@H](C)CCC2=O)cc1`, for which the inhibition is 1.36%.

For `CCCCN(CCCC)CCC(O)c1cc2c(Cl)cc(Cl)cc2c2cc(C(F)(F)F)ccc12` (stereo not drawn), the inhibition is 95.2% (active).

For the compound `COc1cccc(C2=CC(=O)C[C@H](c3ccc(OC)c(OC)c3)C2)c1`, the inhibition is -9.08%.

On to `COc1ccccc1C(=O)COC(=O)COc1ccc(C#N)cc1`, for which the inhibition is 2.49%.

`O=C(CN1C(=O)NC2(CCCCCCC2)C1=O)NCc1ccc(F)cc1`: the inhibition is -11.3%.

As for `CCN(CC)CCCNC(=O)c1cc2c(=O)[nH]c3ccc(C)cc3c2s1`, the inhibition was -3.35%.

On to `COc1ccc2sc(-c3ccc(S(C)(=O)=O)cc3)c(C#Cc3cncn3C)c2c1`, for which the inhibition was 45.5%.

For the compound `CN1CCN(CCCNC(=O)c2ccc(/C=C3\Oc4ccccc4N(Cc4ccc(Cl)cc4)C3=O)cc2)CC1`, the inhibition is 103% (active).

Turning to `COCCNc1cc(-c2ccccc2)nc2cc(-c3cccc(F)c3)nn12`, the inhibition is 85.5% (active).

For the compound `Cc1cc(C)c(CN2CCN(C(=O)Cn3ccc(NC(=O)OCc4ccccc4)nc3=O)CC2)c(C)c1`, the inhibition is -17.4%.

Take `Nn1c(SCC(=O)NC2CCCc3ccccc32)nnc1C1CC1` (stereo not drawn): the inhibition was -20.9%.

In the case of `O=C(OCC(=O)N1CCCCCC1)c1ccc(Cl)nc1`, the inhibition is 15.6%.

Turning to `COc1cccc(-c2cc3nc4c(c(N5CCC6(CC5)OCCO6)n3n2)CCCC4)c1`, the inhibition was 90.5% (active).

Regarding `O=C(Cn1cnc2c(OCc3ccccc3)ncnc21)NCCCn1ccnc1`, the inhibition was -10.9%.

Regarding `CC(CNC(=O)Cn1cnc2c(OCc3ccccc3)ncnc21)c1ccccc1` (stereo not drawn), the inhibition is -8.55%.

In the case of `O=C(CSc1ncnc2sccc12)NC1CCS(=O)(=O)C1` (stereo not drawn), the inhibition was -16.5%.

For `COc1ccc2c(c1)CCNC2Cc1ccc(OC)c(O)c1` (stereo not drawn), the inhibition is 10.2%.

Take `Clc1cccc(CN2COc3c(cc(Cl)c4cccnc34)C2)c1`: the inhibition is 118% (active).

In the case of `Cc1c(C(=O)N2CCCc3ccccc32)oc2ccccc12`, the inhibition was -3.96%.

Turning to `CN(C(=O)c1cccc(NC(=O)Cc2ccc([N+](=O)[O-])cc2)c1)C1CCC1`, the inhibition is 1.28%.

For the compound `Cc1ccc(-c2csc(-c3cc(C)on3)n2)cc1`, the inhibition was -0.292%.

Turning to `COC(=O)c1cc2nc(-c3ccccc3)cc(C(F)(F)F)n2n1`, the inhibition is -6.63%.

For the compound `CC(=O)c1c(OCC(=O)N(C)C2CCCCC2)ccc2c(C)cc(=O)oc12`, the inhibition was -10.2%.

Consider `O=C(COc1ccccc1F)NNC(=O)c1cc(Br)ccc1Cl`, for which the inhibition was 7.13%.

In the case of `O=c1ccc2c(-c3ccccc3S(=O)(=O)O)c3ccc(O)c(O)c3oc-2c1O`, the inhibition is 25.4%.

With `Cc1cccc2cc3c(N)c(C(=O)N4CCCc5ccccc54)sc3nc12`, the inhibition is 85.3% (active).

In the case of `Cc1cc(N=Nc2ccc3ccccc3c2)ccc1O`, the inhibition was 112% (active).

On to `O=C(Nc1cc(S(=O)(=O)N2CCOCC2)ccc1N1CCOCC1)c1c(F)cccc1Cl`, for which the inhibition is -17.5%.

As to `COc1ccc2c(c1OC)C(=O)OC2Nc1nc(-c2ccccc2)cs1` (stereo not drawn), the inhibition is 126% (active).

Consider `Cc1ccc2c(c1)C1C[N+](C)(CC(=O)c3ccccc3)CCC1N2C(=O)c1ccccc1Cl` (stereo not drawn), for which the inhibition was -11.4%.

As for `CN(C(=O)CSc1cccc[n+]1[O-])C1CCCCC1`, the inhibition was -18.5%.

For the compound `O=C(Nc1cc(N2CCOCC2)ncn1)NC1(C(F)(F)F)Oc2ccc(Cl)cc2O1` (stereo not drawn), the inhibition was 88.5% (active).

Take `CCCCCCCCCCOC(=O)Cn1c(COc2cccc(OC)c2)[n+](C)c2ccccc21`: the inhibition is 104% (active).

With `O=C(CC(O)(C(F)(F)F)C(F)(F)F)Nc1ccc(Cl)c(Cl)c1`, the inhibition is 98.6% (active).

`O=C(COC(=O)c1cc[n+]([O-])cc1)Nc1ccc(Cl)c(C(F)(F)F)c1`: the inhibition was 13.8%.

As for `Cc1ccc(-n2[nH]c(C)c(/C=N/NC(=O)c3cccc([N+](=O)[O-])c3)c2=O)cc1C`, the inhibition is 104% (active).

Turning to `O=C(/C=C/c1ccc(F)cc1)Nc1cccc(S(=O)(=O)Nc2cccc(C(F)(F)F)c2)c1`, the inhibition was 2.9%.

With `N#Cc1c(NC(=O)CCCN2C(=O)c3ccccc3C2=O)oc(-c2ccccc2)c1-c1ccccc1`, the inhibition was -2.49%.

Consider `Cc1csc(=O)n1CC(=O)Nc1ccc(S(C)(=O)=O)cc1`, for which the inhibition is -16.8%.

On to `Cc1ccc2c(N)c(C(=O)c3ccccc3)sc2n1`, for which the inhibition was 45.8%.

As to `CCCCCCOc1ccc(OC(=O)c2cccnc2)cc1`, the inhibition is 86.1% (active).

For the compound `COc1ccc(-c2csc3nc(-c4ccccc4F)oc(=O)c23)cc1OC`, the inhibition is 98.7% (active).

As to `CCCc1cc(=O)[nH]c(SCC(=O)c2cc(C)n(CCC)c2C)n1`, the inhibition is -3.32%.

Turning to `O=[N+]([O-])c1cc(S(=O)(=O)Nc2cccc(Cl)c2)ccc1N=Nc1c(O)[nH]c2ccccc12`, the inhibition is 96.2% (active).

Consider `COc1cccc(CNC(C)C(=O)Nc2ccc(S(=O)(=O)N3CCCC3)cc2)c1` (stereo not drawn), for which the inhibition was 10.7%.

As for `CN(C(=O)COC(=O)Cc1ccccc1[N+](=O)[O-])C1CCS(=O)(=O)C1` (stereo not drawn), the inhibition was -16.1%.

As to `Cc1c(Cl)c([N+](=O)[O-])nn1CCCC(=O)Nc1cc(Cl)ccc1Cl`, the inhibition was -11.4%.

Regarding `Cc1ccc(C)c(NC(=S)NNC(=O)c2csc(C)c2)c1`, the inhibition is 3.04%.

Consider `Cc1cc(NC(=O)COC(=O)/C=C/c2ccc(C)o2)no1`, for which the inhibition was -11.7%.

In the case of `C=CC[C@H](CC(=O)OC(C)(C)C)C(=O)OC[C@H]1CCCN1C(=O)[C@H](CC=C)CC(=O)N(CCO)Cc1ccccc1`, the inhibition is 4.1%.

`COc1ccc(C(=O)COC(=O)C(O)c2ccccc2)c(OC)c1` (stereo not drawn): the inhibition was 3.81%.

`Cc1cc(C)c(NC(=O)C[N+](C)(C)CC(O)COc2cccc3ccccc23)c(C)c1` (stereo not drawn): the inhibition was -3.82%.

In the case of `CCCCn1c(-c2cccc(C)c2)nc2cc3[nH]c(=O)c(C(C)C)nc3cc21`, the inhibition was 75.5% (active).

In the case of `COC(=O)C1CCN(C(=O)COC(=O)c2cc(S(=O)(=O)N3CCOCC3)ccc2C)CC1`, the inhibition was 4.55%.

Take `Cc1ccc(C2(C)NC(=O)N(CC(=O)N3CC(=O)Nc4ccccc43)C2=O)cc1` (stereo not drawn): the inhibition was -12.5%.

For the compound `CC(=O)Nc1ccc(NC(=O)COc2ncnc3ccccc23)cc1`, the inhibition is -6.11%.

Turning to `CC(=O)Nc1ccc(N2C(=O)C3C4C=CC(CC4)C3C2=O)cc1` (stereo not drawn), the inhibition is 5.09%.

Take `COc1ccc(C(=O)OCc2cc(=O)n3ccsc3n2)cc1F`: the inhibition was -8.98%.

Regarding `CN(Cc1ccc(F)cc1)C(=O)CN1C(=O)c2ccccc2S1(=O)=O`, the inhibition is 1.87%.

As to `NC(=O)Nc1ccc(C(=O)OCC(=O)NC2CCCc3ccccc32)cc1` (stereo not drawn), the inhibition was 3.37%.

For `CC(C)c1ccc2c(c1)c(SC(C)(C)C)c(CC(C)(C)C(=O)O)n2Cc1ccc(Cl)cc1`, the inhibition is 104% (active) and 102% (active).

On to `COc1ccc(NC(=O)c2cc(-c3ccc(C)cc3)on2)cc1`, for which the inhibition is 11.2%.

Turning to `CCCC(=O)Nc1nc2ccc(NC(=O)c3cccnc3)cc2s1`, the inhibition was 47.6%.

With `CCOC(=O)/C(=C\c1ccc([N+](=O)[O-])cc1)C(=O)c1cc(C(C)=O)c(Nc2ccccc2)s1`, the inhibition is 88.4% (active).

Take `CC(NC(=O)COC(=O)Cn1cc(C(F)(F)F)ccc1=O)c1ccccc1` (stereo not drawn): the inhibition was -18.4%.

For `CCN(CC)c1ccc(/C=N/NC(=O)c2cnccn2)c(O)c1`, the inhibition is 102% (active).

As to `O=C(COC(=O)c1ccccc1C(=O)N1CCN(c2ccccc2)CC1)NCc1ccccc1`, the inhibition is -12.2%.

As to `O=C(CNC(=O)c1n[nH]c2ccccc12)Nc1cc(Cl)ccc1Cl`, the inhibition is 5.44%.

As to `Cc1cccc(C)c1NC(=O)CNC(=O)c1ccc2c(c1)OCCO2`, the inhibition was 14.6%.

Regarding `COc1ccc(N=Nc2ccc(O)c(P(=O)(c3ccccc3)c3ccccc3)c2)cc1`, the inhibition was 13.4%.

Take `CC(=O)c1sc(NC(=O)CCN2C(=O)C3CC=CCC3C2=O)nc1-c1ccccc1` (stereo not drawn): the inhibition was -4.39%.

In the case of `C[C@H](CO)N1C[C@H](C)[C@@H](CN(C)S(=O)(=O)c2ccc(F)cc2)Oc2ccc(NC(=O)CCC(F)(F)F)cc2C1=O`, the inhibition is 4.59%.

Regarding `CC(OC(=O)c1c(F)cccc1F)C(=O)NCCC1=CCCCC1` (stereo not drawn), the inhibition was -17.6%.

Regarding `O=C(/C=C(O)/C=C/c1ccc(O)cc1)/C=C/c1ccc(O)cc1`, the inhibition was 44.3%.

Take `CC(=O)Nc1ccc(S(=O)(=O)Nc2ccc(N3CCCCC3)cc2)cc1`: the inhibition is 21.5%.

In the case of `O=C1c2ccccc2C(=O)N1CCC#Cc1ccc2cc(C3(O)CCCCC3)oc(=O)c2c1`, the inhibition is 4.37%.

With `CCCCNc1nc2c(c(=O)n(C)c(=O)n2C)n1Cc1cccc(OC)c1`, the inhibition was -3.15%.

In the case of `CN1CCN(c2ccc(S(=O)(=O)Nc3ccccc3)cc2[N+](=O)[O-])CC1`, the inhibition is 49.9%.

Consider `COc1ccc(-c2c(C#Cc3ccccc3)c3ccccc3n2C)cc1`, for which the inhibition is 3.8%.

`O=C(COC(=O)c1c2c(nc3ccccc13)/C(=C\c1cccs1)CCC2)Nc1ccccc1Cl`: the inhibition was 73.5%.

Consider `COc1ccc([C@H]2CC(=O)C=C(c3ccc(CO)cc3)C2)cc1`, for which the inhibition was -11%.

With `COCCN(C(=O)c1ccco1)c1nnc(-c2ccc(OC)cc2)s1`, the inhibition was -23%.

Consider `CCOC(=O)C1CCCN(C(=O)CSc2nnc3nc(C)cc(C)n23)C1` (stereo not drawn), for which the inhibition was 8.11%.

In the case of `O=C(c1ccc(S(=O)(=O)NCc2ccco2)cc1)N1CCN(c2ccccc2)CC1`, the inhibition was -16.3%.

Consider `C=CCC[C@H](Cc1ccc(F)cc1)C(=O)OC[C@@H](Cc1c[nH]c2ccccc12)NC(=O)[C@H](CC=C)CC(=O)N[C@H](CO)Cc1ccccc1`, for which the inhibition was 24.2%.

Regarding `COc1cc(OC)cc(-c2cc3ccc(F)cc3cn2)c1`, the inhibition is 47%.

`COc1ccc(C(=O)OCC(=O)c2cc(C)n(CC3CCCO3)c2C)cc1[N+](=O)[O-]` (stereo not drawn): the inhibition is 37.8%.
